Rows were chosen to be rich in hits. Some 1.5% of all compounds tested hit in one or more screens of this group.
TrxR1 substrate: substrates of rat thioredoxin reductase 1; O89049; purified TrxR1 substrate turnover, NADPH consumption readout; Potency, µM (series often up to 114 µM), for the others: top-dose activity change, negative = substrate turnover; 390,000 compounds, 0.01% hits; further: potency means the concentration at half of the fitted maximal effect; nearly all actives have a fitted effect of over 50% in size
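Rat TrxR1, dispensed at 90 nM, was prereduced with 400 uM NADPH (final) for 5 min at ~22 deg C, then incubated with compound 15 min before 400 uM selenite. A first-read NADPH fluorescence drop versus no-compound background flagged substrates.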
Eya2 phos inh: blocks the phosphatase activity of human Eya2; recombinant Eya2, OMFP fluorescence dephosphorylation (OMFP is methylfluorescein phosphate); 330,000 compounds, 0.006% hits; AID 488837; Potency, µM (series often up to 76.9 µM), inactives show at the top dose activity, negative = inhibition, actives largely listed as inhibitors; further: potency means the concentration at half of the fitted maximal effect
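Eya2 protein (added as 0.2 uM solution) was preincubated with compound for 10 min at ambient temperature in 50 mM HEPES pH 7.5, 50 mM NaCl, 5 uM MgCl2, 0.05% BSA, 1 mM DTT. OMFP (added at 50 uM) then reacted 10 min; fluorescence read at 485/525 nm.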
TrxR1 inh: blocks rat thioredoxin reductase 1 | Potency, µM (top dose mostly 114 µM), for the others: at the top dose activity change, negative = inhibition, usual class: inhibitors | 390,000 compounds, 1% hits | recombinant rTrxR1, NADPH fluorescence consumption, selenite substrate | AID 588453 | O89049; further: potency means the concentration at half of the fitted maximal effect; nearly all actives have a fitted effect of over 65% in size
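Rat TrxR1 (90 nM in the dispensed reagent) was pre-reduced with 400 uM NADPH for 5 min at room temperature, then incubated with compound for 15 min. After 400 uM selenite was added, NADPH fluorescence (Ex 340/Em 450 nm) was followed for 8 min.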
Coupling enz: inhibits coupling enzyme system, counter-screen for aldolase hits; coupling enzyme system counterscreen, AmpLite Red fluorescence; activity change, negative = inhibition, % at 58.2 µM, hits read low; AID 2472; 290,000 compounds, 0.67% hits; in the data active means activity change below about -30%
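Compounds tested against the coupling enzymes alone at 57.5 uM final; readout was AmpLite Red fluorescence (525/598 nm) after 20 min at RT.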
mIDH1 inhibitor: blocks human mutant IDH1 R132H enzyme. O75874. IDH1-R132H enzyme, NADPH consumption, diaphorase/resazurin fluorescence. Potency, µM (top dose mostly 76.6 µM), for inactives: at the top dose activity change, negative = inhibition, actives largely listed as inhibitors. 390,000 compounds, 0.093% hits. AID 602179; further: potency means the concentration at half of the fitted maximal effect; nearly all actives have a fitted effect of over 65% in size
Target sequence (O75874 whole entry R132H, stated change not applied): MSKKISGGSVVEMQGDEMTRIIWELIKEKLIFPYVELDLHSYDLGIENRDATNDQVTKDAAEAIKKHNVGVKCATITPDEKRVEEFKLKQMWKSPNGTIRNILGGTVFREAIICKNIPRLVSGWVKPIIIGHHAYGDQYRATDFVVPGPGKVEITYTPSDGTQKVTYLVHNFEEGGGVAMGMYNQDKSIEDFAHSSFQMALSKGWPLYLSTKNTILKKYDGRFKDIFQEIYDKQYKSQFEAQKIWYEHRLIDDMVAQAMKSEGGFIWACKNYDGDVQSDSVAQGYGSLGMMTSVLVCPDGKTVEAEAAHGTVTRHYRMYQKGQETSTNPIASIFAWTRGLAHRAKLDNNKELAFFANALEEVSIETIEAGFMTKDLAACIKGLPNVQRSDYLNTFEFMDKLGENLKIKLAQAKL
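IDH1-R132H (0.5 ug/mL dispensed) in pH 7.5 Tris buffer was preincubated 30 min with compound, then given a substrate mix of 0.016 mM NADPH and 2 mM alpha-KG for 80 min at room temperature; remaining NADPH was read by diaphorase/resazurin fluorescence.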
* marks the source's active call; other numbers are inactive results; u = inconclusive; x = not tested or not shown; ! = a repeat was not active; [ ] = remark or other dose. Unless noted, the call rests on the fitted dose curve; in most records, active means well fitted curve in the direction sought with a large enough effect; inconclusive means small, poorly fitted or top-dose-only effect, or another doubt; inactive means no such curve, though single readings can be large; an effect the other way counts as inactive or inconclusive. On the % scale 0 is the no-effect control and ±100 the full control effect.

SMILES	TrxR1 substrate	Eya2 phos inh	TrxR1 inh	Coupling enz	mIDH1 inhibitor
CCNC(=O)[C@H]1O[C@@H](n2cnc3c(N)ncnc32)[C@H](O)[C@H]1O	x	x	-2%	x	x
O=C1NC(=O)C(=Cc2ccccc2[N+](=O)[O-])C(=O)N1	6%	x	7.9µM*	x	0%
COC(=O)C[C@@](O)(CCC(C)(C)O)C(=O)O[C@@H]1C(OC)=C[C@]23CCCN2CCc2cc4c(cc2[C@@H]13)OCO4	x	x	x	2	x
CCCCn1c(NC(=O)c2ccc(Br)o2)c(C(=O)OCC)c2nc3ccccc3nc21	36%	7%	-12%	-44*	5%
Cc1[nH]c(=O)n(C(C)(C)C)c(=O)c1Cl	x	x	x	0	x
[O]=[Sb]([OH])([OH])[c]1ccccc1	-1%	x	6.3µM*	x	x
CC1=NN(c2ccccc2)C(=O)C1/C=C1/C(=O)NC(=O)N(c2cccc(C)c2)C1=O (centres undefined)	x	-18%	x	9	x
N#CC(C#N)=Cc1ccc(O)c(O)c1	4%[57.1 µM]	18%	17µM*	7	-5%
CC1=NN(c2ccccc2)C(=O)/C1=C/c1c(O)[nH]c(=S)[nH]c1=O	u	4%	18µM*	7	-9%
CCOC(=O)COc1ccc(/C=C2\C(=O)NC(=S)N(c3ccc(OC)cc3)C2=O)cc1OC	-1%	18%	3.2µM*	5	-10%
C=C(C)C1CCC(C)=CC1c1c(O)cc(O)cc1CCCCC (centres undefined)	x	x	x	-7	x
CN1C(=O)C(=Cc2ccc(-c3cccc(Cl)c3)o2)C(=O)N(C)C1=O	x	-11%	x	4	x
O=C(O)CCC(CP(=O)(O)O)C(=O)O (centres undefined)	x	x	x	1	x
CCCOc1ccc2[nH]cc(C3=CCNCC3)c2n1	x	x	x	-12	x
COc1ccc(CCN)cc1OC	6%[57.1 µM]	9%	4%[57.1 µM]	0	6%
COc1ccc(N2C(=O)NC(=O)/C(=C\c3ccccc3[N+](=O)[O-])C2=O)cc1	-6%	0%	10µM*	1	-4%
COc1ccc(C[C@H]2NC[C@H](O)[C@H]2OC(C)=O)cc1	6%	x	40µM*	x	-2%
COC(=O)C1=C(C(=O)OC)C2OC1c1cc3ccccc3cc12	1%	x	2.5µM*	x	6%
COC(=O)COc1ccc(/C=C2\C(=O)NC(=S)N(c3ccc(C)cc3)C2=O)cc1OC	0%	7%	4µM*	5	18%
COc1ccc(N2C(=O)/C(=C/c3ccc(C)o3)C(=O)NC2=S)c(OC)c1	-2%	-2%	14µM*	1	-2%
O=C1C(Cl)=C(Cl)C(=O)C(Cl)=C1Cl	x	x	x	-65*	x
NC(=O)O	x	x	x	1	x
COC(=O)C1(C)C=C2C(=C(C)C(=O)C2C)CN1 (centres undefined)	x	x	x	-6	x
CN1CC(C(=O)c2ccc(Cl)cc2)C(c2ccc(Cl)cc2Cl)C1 (centres undefined)	0%[57.1 µM]	-4%	14%[57.1 µM]	-2	4%
CCOc1ccc(/C=C2/C(=O)NC(=O)N(CCc3ccc(F)cc3)C2=O)cc1	1%	3%	28µM*	6	-5%
SMILES	TrxR1 substrate	Eya2 phos inh	TrxR1 inh	Coupling enz	mIDH1 inhibitor
C[C@]12CC[C@@H]3c4ccc(O)cc4C[C@@H](CCCCCCCCCS(=O)CCCC(F)(F)C(F)(F)F)[C@H]3[C@@H]1CC[C@@H]2O (some centres undefined)	u	-4%	-5%[57.1 µM]	x	x
COC[C@H]1OC(=O)c2coc3c2[C@@]1(C)C1=C(C3=O)[C@H]2CCC(=O)[C@@]2(C)C[C@H]1OC(C)=O	x	x	x	-27	x
C#CCN1C(C)=C(C(=O)CCO)[C@@H](c2cccc(-n3oo3)c2)C(C(=O)OC)=C1C	x	x	x	-1	x
CCOC(=O)C1=C(C)c2ccccc2OC1(C(=O)OCC)c1ccccc1 (centres undefined)	-12%	-6%	45µM*	-7	9%
CC1=C(O)C(=O)[C@H]2O[C@@H]2C1=O	x	x	x	-10	x
Cc1cc(C=C2C(=O)N(C)C(=S)N(C)C2=O)c(C)n1-c1cccnc1	-5%	6%	20µM*	4	5%
CNCCc1ccc(OC)c(OC)c1	6%[57.1 µM]	5%	20µM*	7	1%
Cc1ccc2c(c1)Cc1c(C(=O)NN3CCCCC3)nn(-c3ccc(Cl)cc3Cl)c1-2	x	x	x	-19	x
C=CCn1c(O)c(C=Nc2ccc(F)cc2)c(=O)[nH]c1=O	-6%	-11%	6%	0	-3%
COC[C@H]1OC(=O)c2coc3c2[C@@]1(C)C1=C(C3=O)C2CCC(=O)[C@@]2(C)C[C@H]1OC(C)=O (some centres undefined)	15%[57.1 µM]	-2%	15µM*!	-20	x
CCC(C)NC(=O)c1c(N)n(CC2CCCO2)c2nc3ccccc3nc12 (centres undefined)	174%	2%	36%	-40*	8%
CN[C@H](CC(C)C)C(=O)N[C@H]1C(=O)N[C@@H](CC(N)=O)C(=O)N[C@@H]2C(=O)N[C@H]3C(=O)N[C@H](C(=O)N[C@H](C(=O)O)c4cc(O)cc(O)c4-c4cc3ccc4O)[C@H](O)c3ccc(c(Cl)c3)Oc3cc2cc(c3O[C@@H]2O[C@H](CO)[C@@H](O)[C@H](O)[C@@H]2O[C@H]2C[C@](C)(N)[C@H](O)[C@H](C)O2)Oc2ccc(cc2Cl)[C@H]1O	9%[57.1 µM]	1%	9%[57.1 µM]	x	x
Cc1cccc(N2C(=O)NC(=O)/C(=C/c3cc4c(cc3[N+](=O)[O-])OCO4)C2=O)c1	9%[57.1 µM]	13%	7.1µM*	2	-5%
COc1cc(/C=C2\C(=O)NC(=O)N(CCc3ccc(F)cc3)C2=O)ccc1O	-9%	3%	14µM*	4	-2%
COc1ccc(C[C@@H]2NC[C@H](O)[C@@H]2OC(C)=O)cc1	x	x	x	0	x
CCCC[N+]12CCC(CC1)C(C(=O)c1cccs1)C2 (centres undefined)	-3%	10%	-7%[57.1 µM]	3	0%
N[C@@H](Cn1ccc(=O)c(O)c1)C(=O)O	12%[57.1 µM]	4%	21%[57.1 µM]	x	x
CCC(C)NC(=O)c1c(N)n(Cc2ccc3c(c2)OCO3)c2nc3ccccc3nc12 (centres undefined)	61%	-7%	19%	-37*	4%
COC(=O)[C@H]1C[C@@H]1[C@H](NP(=O)(c1ccccc1)c1ccccc1)c1ccccc1	5%	5%	13%[57.1 µM]	0	12%
NC(=NCCc1ccc(I)cc1)SCCCc1cnc[nH]1	x	x	x	5	x
Cc1cc(/C=C2/C(=O)NC(=O)N(C)C2=O)c(C)n1-c1ccccc1	6%	5%	1%	2	0%
CN1C(=O)C(=Cc2ccccc2Oc2ccc(Cl)c(F)c2)C(=O)N(C)C1=O	-6%	1%	11µM*	11	-9%
C=CCN1C(=O)/C(=C/c2cc(C)n(-c3ccccn3)c2C)C(=O)NC1=S	-14%	-4%	50µM*	6	-2%
CSc1nc(N)c(N=Nc2ccc([As](=O)(O)O)cc2)c(=O)[nH]1	6%[57.1 µM]	u	4µM*	1	0%
